Experimental data reported in PubChem BioAssay (Tox21).
Where “and” joins values, the source holds several entries; their conditions need not be identical. Identical values can stand only once. Records with an inconclusive call do not appear. Unmarked numbers belong to inactive results. Calls of active or inactive are those of the source. Calls follow the shape of the dose curve; as a rule, active = well fitted activation curve with a large enough effect in the repeat runs; inconclusive = weak or mixed curves; inactive = no such curve, though single readings can be large or run the other way.

The compounds below were run against Nuclear receptor subfamily 1 group I member 2 (Rattus norvegicus) (UniProt Q9R1A7) (assay: Rat pregnane X receptor (rPXR) activation by small molecules, qHTS assay (AID 1346983; also: nearly all actives have a fitted effect of over 20% in size)). Details: rPXR luciferase reporter cells, One-Glo luminescence, 24 h; max activation: hits give high values.
In short: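 Cell-based rPXR activation assay: rPXR cells, 2,000 per well, rested 5hr at 37 C, then exposed to compounds in DMSO for 24 hr at 37 C. Luciferase activity read by One-Glo luminescence after 30 min at room temperature.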
% is scaled to controls: 0 for no effect and ±100 for the full control effect; potency is read from the fitted curve at half-maximal effect.

Nuclear receptor subfamily 1 group I member 2 (Rattus norvegicus), sequence (Q9R1A7 whole entry, looked up): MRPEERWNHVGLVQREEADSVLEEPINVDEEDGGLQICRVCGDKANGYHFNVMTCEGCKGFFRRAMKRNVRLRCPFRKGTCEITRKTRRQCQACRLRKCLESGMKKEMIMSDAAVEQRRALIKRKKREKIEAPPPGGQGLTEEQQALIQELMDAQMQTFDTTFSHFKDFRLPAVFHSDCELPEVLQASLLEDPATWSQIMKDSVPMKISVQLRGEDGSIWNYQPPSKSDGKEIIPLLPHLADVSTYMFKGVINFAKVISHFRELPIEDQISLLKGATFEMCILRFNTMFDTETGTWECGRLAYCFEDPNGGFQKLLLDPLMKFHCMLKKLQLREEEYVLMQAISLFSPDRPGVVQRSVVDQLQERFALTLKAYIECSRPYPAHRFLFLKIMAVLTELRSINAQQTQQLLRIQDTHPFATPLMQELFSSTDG

Compound | max activation | Potency
CO[C@H](C(=O)[C@@H](O)[C@@H](C)O)C1Cc2cc3cc(O[C@H]4C[C@@H](O[C@H]5C[C@@H](O)[C@H](O)[C@@H](C)O5)[C@@H](O)[C@@H](C)O4)c(C)c(O)c3c(O)c2C(=O)[C@H]1O[C@H]1C[C@@H](O[C@H]2C[C@@H](O[C@H]3C[C@](C)(O)[C@H](O)[C@@H](C)O3)[C@H](O)[C@@H](C)O2)[C@H](O)[C@@H](C)O1 (stereo partly specified) | -17.7% | –
CC(C)OC(=O)Nc1ccc2nc(-c3cscn3)[nH]c2c1 | – | 8.91 µM (active)
C=C(Nc1ccc(OCC)cc1)Nc1ccc(OCC)cc1 | -1.1% and 0.608% | –
Nc1nc(/C(=C/CC(=O)O)C(=O)N[C@@H]2C(=O)N3C(C(=O)O)=CCS[C@H]23)cs1 | -1.46% | –
NC(N)=NCC1COC2(CCCCC2)O1 (stereo unspecified) | -2.55% | –
CCCCCCOC(=O)c1cccnc1 | -0.199% | –
CC[C@H]1OC(=O)C[C@@H](O)[C@H](C)[C@@H](O[C@@H]2O[C@H](C)[C@@H](O)[C@H](N(C)C)[C@H]2O)[C@@H](CCN2C[C@H](C)C[C@H](C)C2)C[C@@H](C)C(=O)/C=C/C(C)=C/[C@@H]1CO[C@@H]1O[C@H](C)[C@@H](O)[C@@H](OC)[C@H]1OC | -0.718% | –
C=N[C@@H](C(=O)N[C@@H]1C(=O)N2[C@@H]1SC(C)(C)[C@@H]2C(=O)O)c1ccccc1 | -2.74% | –
CC(C)(COP(=O)(O)OP(=O)(O)OC[C@H]1O[C@@H](n2cnc3c(N)ncnc32)[C@H](O)[C@@H]1OP(=O)(O)O)C(O)C(=O)NCCC(=O)NCCS (stereo partly specified) | 0.513% | –
CO/N=C(\C(=O)N[C@@H]1C(=O)N2C(C(=O)O)=C(CSc3nc(C)c(CC(=O)O)s3)CS[C@H]12)c1csc(N)n1 | -4.17% | –
C=CCN1C(=O)C(CC(C)C)NC1=S (stereo unspecified) | 12.3% | –
COc1ccc(/C=C/C(=O)O)cc1 | 1.47% | –
CCC1OC(=O)C[C@@H](O)[C@H](C)[C@@H](O[C@@H]2O[C@H](C)C[C@H](N(C)C)[C@H]2O)[C@@H](CC=O)C[C@@H](C)C(=O)/C=C/[C@]2(C)OC2C1C (stereo partly specified) | -4.15% | –
CC(=O)Nc1ccc(OC(C)=O)cc1 | -1.35% | –
O=C(O)[C@H]1CN(C/C=C/P(=O)(O)O)CCN1 | -2.14% | –
CC1=C(/C=C/C(C)=C/C=C/C(C)=C/C=C/C=C(C)/C=C/C=C(C)/C=C/C2=C(C)CCCC2(C)C)C(C)(C)CCC1 | -2.1% | –

Compound | max activation | Potency
COc1cc2c(cc1O)CCN[C@]21CS[C@@H]2c3c(OC(C)=O)c(C)c4c(c3[C@H](COC1=O)N1[C@@H]2[C@H]2c3c(cc(C)c(OC)c3O)C[C@@H]([C@@H]1O)N2C)OCO4 | -17.5% | –
Cc1ccc(C(C)(C)c2ccc(C)cc2)cc1 | -4.5% | –
Cc1cc(C(=O)NCCc2ccc(S(=O)(=O)NC(=O)NN3CCCCCC3)cc2)no1 | -0.977% | –
C[Se]CC[C@H](N)C(=O)O | -6.85% | –
COC(=O)C(CN)c1c[nH]c2ccc(OC)cc12 (stereo unspecified) | -1.11% | –
O=C(O)CCCC/C=C(\c1ccccc1)c1cccnc1 | -2.2% | –
O=C[C@H](O)[C@@H](O)[C@@H](O)[C@H](O)CO | -2.08% | –
Cc1cc(=O)c(C(=O)N[C@@H](C(=O)N[C@@H]2C(=O)N3C(C(=O)O)=C(CSc4nnnn4C)CS[C@H]23)c2ccc(O)cc2)c[nH]1 | -0.22% | –
COc1ccc(/C=N/NC(=O)c2ccncc2)c(C(=O)O)c1OC | -2.1% | –
CC[C@@H](C)[C@H](N)C(=O)O | -3.95% | –
CCc1cn([C@H]2C[C@H](O)[C@@H](CO)O2)c(=O)[nH]c1=O | 1.52% | –
CO/N=C(\C(=O)N[C@@H]1C(=O)N2C(C(=O)[O-])=C(C[n+]3cccc4c3CCC4)CS[C@H]12)c1csc(N)n1 | -2.77% | –
C=C1[C@H](CO)[C@@H](O)C[C@@H]1n1cnc2c(=O)[nH]c(N)nc21 | -2.99% | –
Cc1cc(CC(C)CC(C)(C)C)n(O)c(=O)c1 (stereo unspecified) (tested in a mixture with another compound) | -3.3% | –
CCN(CC)CC#CCOC(=O)C(O)(c1ccccc1)C1CCCCC1 (stereo unspecified) | 13% | –
